FMDV inh = blocks foot and mouth disease virus; FMDV antiviral cell-based qHTS; Potency, µM (titrated, usually from 57.9 µM), without a hit: at the highest dose activity change, negative = inhibition, actives largely listed as inhibitors; actives 1.2% (n = 410,000); AID 1159524; calls by dose curve; tested in HEK293T cells; also: read-out not given here; potency is read from the fitted curve at half-maximal effect; nearly all actives have a fitted effect of over 45% in size
Sm TGR inh = blocks Schistosoma mansoni thioredoxin glutathione reductase. Q962Y6. purified TGR, DTNB reduction, TNB absorbance 405 nm. Potency, µM (top dose mostly 114 µM), for the others: top-dose activity change, negative = inhibition, usual class: inhibitors. actives 3% (n = 360,000); also: potency is read from the fitted curve at half-maximal effect; nearly all actives have a fitted effect of over 60% in size
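Kinetic colorimetric format: TGR-catalysed, NADPH-driven DTNB reduction monitored via TNB absorbance. Enzyme dispensed at 20 nM; compound exposure 15 min at room temperature before reaction start.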
HCMV inh = inhibitors of human cytomegalovirus; HFF cells, HCMV-luciferase reporter, 72 h; stronger effect = lower value; AID 1259415; activity change, negative = inhibition, % at 57.5 µM; actives 4.5% (n = 410,000); in the data active = activity change below about -60%; inconclusive = no clear call, values can overlap the other calls; inactive = above about -39%
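After 16 h attachment at 37C, HFF cells received test compound and HCMV-luciferase (1 PFU/cell); reporter luminescence read 72 h later, data normalized against buffer-only and known inhibitor Salinomycin.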
FBPA Giardia inh = blocks Giardia fructose-bisphosphate aldolase activity. A8B2U2. purified Giardia FBPA. Potency, µM (titrated, usually from 59.6 µM), for inactives: at the top dose activity, negative = inhibition, usual class: inhibitors. actives 0.71% (n = 290,000); also: potency is read from the fitted curve at half-maximal effect; nearly all actives have a fitted effect of over 55% in size
Target sequence (A8B2U2 whole entry, looked up): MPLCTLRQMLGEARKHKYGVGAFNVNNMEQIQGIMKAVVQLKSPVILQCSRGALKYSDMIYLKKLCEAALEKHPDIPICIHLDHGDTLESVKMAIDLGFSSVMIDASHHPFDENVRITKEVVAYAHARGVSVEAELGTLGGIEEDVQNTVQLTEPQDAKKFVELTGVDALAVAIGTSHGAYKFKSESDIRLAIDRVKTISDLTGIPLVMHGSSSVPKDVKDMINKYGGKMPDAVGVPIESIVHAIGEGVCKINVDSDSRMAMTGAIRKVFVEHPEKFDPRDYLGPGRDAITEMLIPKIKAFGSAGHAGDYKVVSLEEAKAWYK
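40 nM FBPA preincubated 10 min at RT with compound (up to 57.5 uM final), then substrate plus GAPDH/TPI/NAD/arsenate coupling and diaphorase/resazurin added. Fluorescence read after 20 min at RT, 525/598 nm.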
TbPYK inhibitor = inhibitors of Trypanosoma brucei pyruvate kinase | Q57TT1 | TbPYK enzyme, Kinase-Glo Plus ATP luminescence, 45 min | Potency, µM (top dose mostly 76.8 µM), inactives show top-dose activity, negative = inhibition, most hits filed as inhibitors | actives 0.12% (n = 410,000) | AID 624173; also: potency is read from the fitted curve at half-maximal effect; nearly all actives have a fitted effect of over 50% in size
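Activity of T. brucei pyruvate kinase was followed by Kinase-Glo Plus luminescence after the enzyme reacted 45 min at room temperature with 130 uM ADP (final) and substrate. Test compounds were added before ADP at multiple concentrations.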
RE007 growth inh = less growth of the S. pombe RE007 Vpr strain | S. pombe RE007 Vpr strain, BacTiter-Glo ATP luminescence, 24 h | Potency, µM (titrated, usually from 92.2 µM), without a hit: at the highest dose activity change, negative = less growth, most hits filed as inhibitors | actives 0.21% (n = 360,000) | AID 651644; active = well fitted falling curve with a large enough effect; inconclusive = small, poorly fitted or top-dose-only effect; inactive = no such curve, though single readings can be large or run the other way; also: potency is read from the fitted curve at half-maximal effect; nearly all actives have a fitted effect of over 50% in size
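Fission yeast strain RE007, carrying one chromosomally integrated HIV-1 vpr copy, was seeded at OD 0.01 in PMG+AL medium with 23 nL pinned compound. After 24 h at 30 °C and 99% humidity, viability was read by BacTiter-Glo luminescence.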
* hit, by the source's call; ? = inconclusive; . = not tested or not shown; ! = not active in a repeat; [ ] = another dose, or the depositor's remark. A selection: hits, their analogues and other compounds. The true share with any hit is near 7.7%. Unless noted, calls follow the shape of the dose curve; as a rule, active = well fitted curve in the direction sought with a large enough effect; inconclusive = small, poorly fitted or top-dose-only effect, or another doubt; inactive = no such curve, though single readings can be large; an effect the other way counts as inactive or inconclusive. % is scaled to controls: 0 for no effect and ±100 for the full control effect.

SMILES	FMDV inh	Sm TGR inh	HCMV inh	FBPA Giardia inh	TbPYK inhibitor	RE007 growth inh
O=C1/C(=C/C=C/c2ccccc2)Oc2c1ccc(O)c2CN1CCN(CCO)CC1	-24%	40µM*	0	-8%	1%	-18%
CO[C@@H]1COC(=O)C/C=C\[C@@H](C)[C@H](OC)COC(=O)C/C=C\[C@H]1C	.	.	.	0%[12.9 µM]	.	.
COC(=O)C1CCN(Cc2ccc3c(c2)CN(C(=O)c2cc4cc(F)ccc4[nH]2)CCO3)CC1	-22%	.	.	.	.	.
Cc1ccc(CN2C(=O)N/C(=C\c3ccc(-c4ccc(C(=O)O)cc4C)o3)C2=O)cc1	-10%	-4%	-16	0%	-1%	6%
CN1CC[C@@]2(CCCN(C(=O)c3cccn3C)C2)C1	-17%	.	.	-8%	-6%	.
CCOc1cccc2sc(NC(=O)c3ccc(S(=O)(=O)N4CCCCC4C)cc3)nc12 (stereo unspecified)	?	3%	0	.	2%	.
Cc1c(N/C=C/C(=O)c2cccs2)c(=O)n(-c2ccccc2)n1C	.	45µM*	8	-9%	-2%	4%
O=C(Nc1ccc2nc(SCC(=O)N3CCOCC3)sc2c1)c1cccc(Br)c1	25µM*	0%	-35	.	5%	.
CN1CCN(C(=O)C2=C[C@@H](c3csc4ccccc34)C[C@@H](OCCCCO)O2)CC1	-9%	45µM*	5	-8%	-4%	1%
O=C1C(Br)=C(c2ccccc2)C(c2ccccc2)=C1c1ccccc1	3.5µM*	.	.	.	-2%	-14%
CC1=Nc2cc(C(=O)NCCc3ccc(Cl)cc3)ccc2Sc2ccc(C)cc21	-2%	-2%	-65*	.	-4%	.
Cc1cccc(Sc2c([N+](=O)[O-])ncn2C)n1	-12%	?	20	-1%	6%	-12%
CC(C)C(=O)N1CCC(Cc2ccccc2)CC1	-21%	0%	7	15%	-1%	16%
NCCC[C@@H](CC(=O)N[C@@H]1CCCC[C@H]1C(=O)N[C@H](CC(=O)N[C@@H](CCC(=O)O)CC(=O)O)Cc1c[nH]c2ccccc12)NC(=O)C[C@H](Cc1ccccc1)NC(=O)[C@@H]1CNCC[C@H]1N	.	.	.	-12%	.	.
Cc1ccc(C)c(Nc2nn3c(=O)c4ccc(C(=O)N(C)Cc5ccccc5)cc4nc3s2)c1	5%	-15%	-12	.	0%	.
O=S(=O)(Nc1cccc(-c2ccc(N3CCCCC3)nn2)c1)c1cccc(F)c1	5%	-8%	36	.	-2%	.
O=S(=O)(c1ccccc1)c1nc(-c2ccccc2)oc1N1CCCCC1	78%	22µM*	8	-29%	23%	10%
CCOC(=O)C1CCCN(C(=O)c2ccc3c(c2)sc2nc(-c4cccc(OC)c4)cn23)C1 (stereo unspecified)	32µM*	-11%	.	.	6%	.
O=C(NCc1ccccc1)C1=C[C@H](c2csc3ccccc23)C[C@H](OCc2ccc(CO)cc2)O1	4%	-10%	-61*	-23%	-1%	5%
O=C(NC(Cc1c[nH]c2ccccc12)C(=O)N/N=C/c1cccnc1)c1cccs1 (stereo unspecified)	-12%	15%	-78*	-5%	1%	-15%
O=C1OC(C2=CCCCC2)=NC12CC2	.	.	.	0%[12.9 µM]	.	.
CCCCCCN1C[C@H](n2cc(-c3ccc(F)cc3)nn2)[C@@H](O)C[C@@H]1c1ccccc1	-27%	.	-1	.	2%	-6%
O=C(O)CCCCN1C(=O)C=CC1=O	.	.	16	.	.	.
Cc1ccccc1-c1cccc(CN2CCc3nnc(C(NS(C)(=O)=O)C(C)C)n3CC2)c1 (stereo unspecified)	-3%	.	.	.	.	.
Cc1ccc(Nc2c3c(nc4nncn24)CCC3)cc1	21%	?	0	.	4%	.
SMILES	FMDV inh	Sm TGR inh	HCMV inh	FBPA Giardia inh	TbPYK inhibitor	RE007 growth inh
COC(=O)c1ccsc1NC(=O)CCS(=O)(=O)c1ccc(Cl)cc1	-8%	?	-10	.	5%	-2%
CS(=O)(=O)Nc1ccccc1C(=O)Nc1cc(Cl)cc(Cl)c1	?	-2%	-103*	7%	-1%	-3%
O=C(CCCCn1c(=O)c2ccccc2n(Cc2cccc(F)c2)c1=O)NCCc1ccccc1	-10%	-12%	-22	.	1%	.
Cc1ccc(NC(=O)CSc2nc3ccccc3c3nc(CCn4c(C)nc5ccccc54)nn23)cc1F	-27%	-1%	-11	.	2%	.
CCOc1ccc(C(=O)Nc2cccc(C(=O)OCc3cc(=O)n4cc(C)sc4n3)c2)cc1	9%	3%	9	.	2%	.
COc1ccc(/C=C/c2ccccc2)cc1[C@H]1[C@@H]2C=CCC[C@@]2(C)C(=O)N1Cc1ccccc1	41%	28µM*	22	1%	2%	-9%
Cc1ncoc1C(=O)Nc1ccc(Oc2ccccc2)cc1	2%	0%	-33	-1%	-10%	0%
Cc1oc2ncn(CC(C)C)c(=O)c2c1C(=O)NCc1cccc(Cl)c1	-10%	0%	0	.	2%	.
CCOC(=O)c1sc(NC(=O)c2ccc(S(=O)(=O)N(C)C)cc2)cc1C	?	-12%	-87*	-14%	.	-8%[3.69 µM]
COc1ccc(C(=O)Nc2ccc(C)c(S(=O)(=O)N3CCCCCC3)c2)cc1	20µM*	9%	-65*	-9%	4%	1%
O=C1C(=O)c2cccc3cccc1c23	-12%	-1%	?	?	-9%	?
CCCCOP(=O)(c1ccc(N(C)C)cc1)C(O)c1ccc(N(C)C)cc1 (stereo unspecified)	-5%	7%	31	0%	-3%	-6%
Cc1ccc(CNC(=O)COC(=O)C2CC2)cc1	10%	0%	0	.	3%	-6%
C=C[C@H](CC(C)C)N(Cc1ccccc1)S(=O)(=O)N(Cc1ccc(OC)cc1)[C@H](C=C)CC(C)C	?	1%	-9	.	1%	49%
Oc1ccc(CN2CCN(c3ccccc3)CC2)c2cccnc12	-21%	1.4µM*	.	-21%	4%	-12%
COC(=O)CCCC(=O)N1CCOCCN(C(=O)CCCC(=O)OC)CCOCC1	-15%	-12%	-101*	11%	6%	6%
Cc1cc(=O)c(C(=O)NCCCc2ccncc2)c2n1-c1ccccc1SC(c1cccs1)C2 (stereo unspecified)	-9%	.	.	.	.	.
Cc1cc(N/N=C/c2ccc([N+](=O)[O-])o2)nc2ccccc12	-24%	-7%	-79*	-7%	-1%	-22%
COc1cccc(N2C(=O)N(Cc3ccc(C#N)cc3)c3ccccc3S2(=O)=O)c1	-17%	1%	6	.	1%	.
O=C(O)CC1(c2ccccc2)C(=O)c2ccccc2C1=O	5%	17%[11.4 µM]	3	2%	-4%	22%
CCOCC(O)CSCc1ccc(Cl)cc1 (stereo unspecified)	11%	10µM*	-29	-4%	.	5%[3.69 µM]

High-throughput results: PubChem, National Center for Advancing Translational Sciences (NCATS)
